To fix the notation:
B1: ENSMUSG00000058297.485|Spock2 (ssRNA)
RNA: GGGAGUUCUACAGUCCGACGAUCGCUUCGAUAUCCGCAUGCUACUGGAGCUGCCCUACUAAGAGCCUCCUUAGCCCUGGGUGCUGGGAAGGAUGGUGUACGUUGGGGAAGUUUGAGGUUGGAGAGAGUAAAUGUGCCUUGAGAGACCACUCAGAGGUCCCAGGAGGAACGGGGGCGGGGCUUAGCCUGGGAGUUCUGGCAGGAGGCAAAGUUGGUGAGAGUCCUGGGACAUCUUACCCCCAGUGUUCCACAGGAGUCGUGACCACGUGUGAUGGGUGGGCACAGGUCUGCCUUGCUCCAGCCCCUCUUGCGGUCGCACUAGUGUGGAAUUCUCGGGUGUCAAGG
B2: ENSMUSG00000004113.268|Cacna1b (ssRNA)
RNA: GGGAGUUCUACAGUCCGACGAUCGCUUCGAUAUCCGCAUGCUACGUGUUACAAGAAACUGGCAGGAAGGAAAUGGCCCUGGAACAGGCCAGGUGCCUAGAGCUAAGUCAGGCCCCUGGCUUAGCACUAGAAAAAAUAAAACCUCAUGGCUGCUUUGCAAAGGGAAAACCCAUGCUCAGGAAGGUGUUCAGUGUGCACAGAUAGCUGGGAGGCCACGAGAGAAAGGUUGCACACAGACAGGCAGGCACUCCUUGGUGUGGUCUCUCUGUUUUGAAACUUCUGAUGACUUCUUGGUGGCUUGUUGCUCUUGCGGUCGCACUAGUGUGGAAUUCUCGGGUGUCAAGG
B3: ENSMUSG00000029028.187|Lrrc47|67:71 (ssRNA)
RNA: GGGAGUUCUACAGUCCGACGAUCGCUUCGAUAUCCGCAUGCUAGUCAGCGUGUCCCACUAUUCAUGUCCCAUCUCUGUGCAUCCUGACUGCGCACAUCCCAUCUCCGCAACACAACGCAUCUGUACCAGCACACAGCUGCCAUCCCUCGAGCCACAGUGCCUGGUCCUAAGGACCCAGCAGCUGCACAGAGGACUUGGUGGCCCCGUGCCUUGCCAUCUGGCUGAGAAGAGAACCAGACCCUCAGCCUUCCCCCUCGACACCUUCUCGUUGGUGACCUCUGACCUUAAAGGACCAUUUCUACCCUCUUGCGGUCGCACUAGUGUGGAAUUCUCGGGUGUCAAGG
B4: ENSMUSG00000061578.966|Ksr2 (ssRNA)
RNA: GGGAGUUCUACAGUCCGACGAUCGCUUCGAUAUCCGCAUGCUAGCCCUGGAUGUGACUAUAUGUGCUGAGAAGGGAAGGUAGUUUUCCCCCAGAAAGUCCCUUCUAAUAAACAUUGAUGACUUUAGAAUCCAUGACUCAGAAUUUUCCAGAGACCCAAUCCCUCGGGGUCCACUUAGUGAUGGGACCAUACAAGAGUUUAUUUCCAAUUAGAGAAUUGGGUCAACUGGGAAAGGCUUCUUUCCUGGUAACCCUGCUACUGAUACUAUGUUGAAACAGGAAUCGACUCUAACUGCUUUUUGGCCCUCUUGCGGUCGCACUAGUGUGGAAUUCUCGGGUGUCAAGG
B5: ENSMUSG00000031028.668|Tub (ssRNA)
RNA: GGGAGUUCUACAGUCCGACGAUCGCUUCGAUAUCCGCAUGCUAGGCAAAAUUUCUCUAGCUGAGAGCACACUUAGCCAGUUUUCACGCCUAGAACAUAUAUGUCGAUUUGCACAUGAUUGUCUUUUCCUAUUUUGGAGUGGUCAGACAUUUUAUUUUUGUUCAAAAUUAUCUGGAGUUUUAGACAAACUUGCAAAACUGUGCUUUUAUUAAGUGACUUUUUGAAUAAACUUUUUGGUAUUCUGAAGCAAAUGUAUUUAUUUAUUGGUAUGUGCAAUGACAAACUUGGUAUUUUCCCAUAAUGACUCUUGCGGUCGCACUAGUGUGGAAUUCUCGGGUGUCAAGG
B6: ENSMUSG00000061578.140|Ksr2 (ssRNA)
RNA: GGGAGUUCUACAGUCCGACGAUCGCUUCGAUAUCCGCAUGCUAGGCUGUGGCAAGAGAGUUCUGGUGUGUUCUCUCUGUGGGGCUAGCAAUGCCGGGGUUAAGUUCUCCCUCGGUGAUGGAGACGGUCCUGGGUAUGCAUGAUGGGUUACAUGGGUGUGUGUGUGUGUGUAACUGUUUACAAUGGUCUCCCUGCCUCUCACGGGCUGUGUUCCAGGAGAAUGCACAUAGAGAGGUUCUGUGGUCUCUGCUGUCGCCUGGUGCUGAAUCCUGAGUGGUUUCCCCACUGAGGACCCUGUGACCCUCUCUUGCGGUCGCACUAGUGUGGAAUUCUCGGGUGUCAAGG
B7: ENSMUSG00000061578.854|Ksr2|32:36 (ssRNA)
RNA: GGGAGUUCUACAGUCCGACGAUCGCUUCGAUAUCCGCAUGCUAAGAGCAAUACAGGAAAAGGUCAGGGGUGAGAACACACAUUGCCACUUCCUCCAGCUAGGACCUUUGAGCAUCACAUUGUGAAGCCAUCCAGGGACUUGGGGGUUAGGUCAGAGGUAUCAAUACAUCUCCGGAAACAUCGUCACAGAUACCUAGAGGUACUUCAUUGAUCCCUUGAAAAGCAUGUCUUAAUUCUGUUAAGAUGUCAAUCAAGAUUACACAUCUCACUGCUUCACAGGCCAUCAGGGCCCCAUUCUGAGGUCCUCUUGCGGUCGCACUAGUGUGGAAUUCUCGGGUGUCAAGG
B8: ENSMUSG00000090935.379|Synj2bp (ssRNA)
RNA: GGGAGUUCUACAGUCCGACGAUCGCUUCGAUAUCCGCAUGCUAAGAUGCAGGGAUAUUGGUGAGGUGGGAGCUGUCCUGUUUAUGUAACAUCUAAGUUGGUUUUAGAGUACUGAGGAUAGUUGAACCAAGCCUAUUUUUUUUCCACUUUAACAAAAUAAUUUCCUUCUUUUCAGUAAAUUGGCCAGACUAUUAUUUUGACAUAAGAUUAUGAAGAGUUUUCCCGACAGUCUAGCAGUCACUUAACAGAUGUUGAUUGCACAUUAGUUUUGUCAGGACACCUUUAUAAAAAGAGAAAUGCACAUCUCUUGCGGUCGCACUAGUGUGGAAUUCUCGGGUGUCAAGG
B9: ENSMUSG00000061578.1219|Ksr2 (ssRNA)
RNA: GGGAGUUCUACAGUCCGACGAUCGCUUCGAUAUCCGCAUGCUACAGCAUGCUUCACUCUAUGAAUGAGCCGCUGGGAUAUUGACAUGGAGAUGUGUUGAUGGAAAAAGCCUCCACACCCAACAUAACUCUCCAGAGAGAUAUUGAAAGUGAUGGGCAGAGAGUCUGACAAUGACCCAGGGGUCAUUGUGAGUCCUAGGCUGAAUCUGUAAUGGGGUCCAAAGUGCAGGAGAGACUGCAUUCACCUUGUUGGUGGGGUGGGGCUUCUUUCAUUACUUUAAGUAUCUGUAUGGGCUUGAGGCAUGCUCUUGCGGUCGCACUAGUGUGGAAUUCUCGGGUGUCAAGG
B10: ENSMUSG00000090935.669|Synj2bp (ssRNA)
RNA: GGGAGUUCUACAGUCCGACGAUCGCUUCGAUAUCCGCAUGCUAUGGAGUGAGAUGAGUGUGUGCCAGCCAGCAACUCUGUCCUUCUAGGUAACUGGUUCAUGCUGAACCUUGAGAUUCACCACUGUCAGGAGCUCUCUCUCUCUGCUUAGAAUCAUCCAGACAGCGGGCUGGUCAGCCCACAUUAAAUAAGAACAUGUGGGACUAGAAUUCAGUCAACAAUGACAUGUUUCAUCAGGUGGUUAAAAUGUACAGAUUCUGUUGGAAAUGUUCCAUGGUAUUUCAAUAGCCAGAAUGAAGAACUGCUCUUGCGGUCGCACUAGUGUGGAAUUCUCGGGUGUCAAGG
B11: ENSMUSG00000061578.1454|Ksr2 (ssRNA)
RNA: GGGAGUUCUACAGUCCGACGAUCGCUUCGAUAUCCGCAUGCUAGGGUAAAUGAAUGGAUAGGUAUGUGAAUGAAUGGAUGAUGGAUGAAUGGAUGGGUAGGUGGGUAGAUAGGUAUAUGAAUGAAUGGAUGAAUGGAUGGGUGAAUGGAUGGAUAGGUAUGUGAAUAAAUGGAUGGAUGGAUGGAUUGAUUUGUGAAUGAAUGGAUGAAUGGAUGGGUAGGUGGGUGGAUGCAUAGGCAAGUAGAUGAAUGAAUAUGUGGGUAGAAGGGUGAGUGGGUGGAUGAAUGGAUGGAUAGGUUGGUACUCUUGCGGUCGCACUAGUGUGGAAUUCUCGGGUGUCAAGG
B12: ENSMUSG00000061578.1449|Ksr2 (ssRNA)
RNA: GGGAGUUCUACAGUCCGACGAUCGCUUCGAUAUCCGCAUGCUAGGUAUAUAAAUGGAUGGAUGGGUGAUGGAUGGGUAAAUGAAUGGAUAGGUAUGUGAAUGAAUGGAUGAUGGAUGAAUGGAUGGGUAGGUGGGUAGAUAGGUAUAUGAAUGAAUGGAUGAAUGGAUGGGUGAAUGGAUGGAUAGGUAUGUGAAUAAAUGGAUGGAUGGAUGGAUUGAUUUGUGAAUGAAUGGAUGAAUGGAUGGGUAGGUGGGUGGAUGCAUAGGCAAGUAGAUGAAUGAAUAUGUGGGUAGAAGGGUGAGCUCUUGCGGUCGCACUAGUGUGGAAUUCUCGGGUGUCAAGG
B13: ENSMUSG00000061578.1443|Ksr2 (ssRNA)
RNA: GGGAGUUCUACAGUCCGACGAUCGCUUCGAUAUCCGCAUGCUAGCAAGUAGGAUGGAUGGAUGAGUGAGUGGAUAGGUAGGUAUAUAAAUGGAUGGAUGGGUGAUGGAUGGGUAAAUGAAUGGAUAGGUAUGUGAAUGAAUGGAUGAUGGAUGAAUGGAUGGGUAGGUGGGUAGAUAGGUAUAUGAAUGAAUGGAUGAAUGGAUGGGUGAAUGGAUGGAUAGGUAUGUGAAUAAAUGGAUGGAUGGAUGGAUUGAUUUGUGAAUGAAUGGAUGAAUGGAUGGGUAGGUGGGUGGAUGCAUAGGCUCUUGCGGUCGCACUAGUGUGGAAUUCUCGGGUGUCAAGG

Over roughly 9,900 sequences, “r (bound/input frequency ratio)” has its median near 0.7; the highest 2% begin near 6.5. This is one part of a sample in which the highest values are shown more often than they occur.

Chain of TDP-43 (Q13148 whole entry): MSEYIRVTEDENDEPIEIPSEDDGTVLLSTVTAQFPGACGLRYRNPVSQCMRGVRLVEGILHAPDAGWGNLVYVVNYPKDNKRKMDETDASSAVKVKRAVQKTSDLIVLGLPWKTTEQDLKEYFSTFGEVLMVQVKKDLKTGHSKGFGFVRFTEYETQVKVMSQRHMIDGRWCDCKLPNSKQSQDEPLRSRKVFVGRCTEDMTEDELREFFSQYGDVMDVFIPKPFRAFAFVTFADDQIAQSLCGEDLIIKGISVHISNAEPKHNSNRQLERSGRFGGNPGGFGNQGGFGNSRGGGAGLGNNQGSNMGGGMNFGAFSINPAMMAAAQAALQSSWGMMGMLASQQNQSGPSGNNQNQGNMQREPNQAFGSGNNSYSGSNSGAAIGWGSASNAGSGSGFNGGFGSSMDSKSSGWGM

This test deals with TDP-43 (Homo sapiens, UniProt Q13148 1-414). The test is described as follows: RNA Bind-n-Seq with designed 260-mer pool; 25 mM Tris-HCl, 150 mM KCl, 3 mM MgCl2, BSA (printed 500 mg/mL), 20 units/mL SUPERase IN; pH not stated; 500 nM RNA pool, 1 h, 4 C; TDP-43 5, 50, 500 nM; high values mean tight binding. The conditions noted are these: protein: recombinant; tags: SBP (GST cleaved off with PreScission; pGEX-GST-SBP). The procedure, abridged:
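Duplicate measurements used two independent batches of recombinant SBP-tagged TDP-43, which was captured on streptavidin beads at 5, 50 or 500 nM. The beads were incubated with 500 nM of an in vitro-transcribed 260-nt 3′ UTR oligo pool for 1 h at 4 °C in 25 mM Tris-HCl, 150 mM KCl, 3 mM MgCl2, BSA and SUPERase IN. After washing, biotin elution, reverse transcription, PCR amplification and sequencing, binding was expressed as R: each oligo's normalized read abundance in the bound sample over its abundance in input.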
For the molecule B1, the binding signal was 5.55 R (bound/input frequency ratio).

For the molecule B2, the binding signal is 0.57 R (bound/input frequency ratio).

As to B3, the binding signal is 1.42 R (bound/input frequency ratio).

With B4, the binding signal was 0.302 R (bound/input frequency ratio).

For the molecule B5, the binding signal was 0.159 R (bound/input frequency ratio).

Turning to B6, the binding signal is 5.07 R (bound/input frequency ratio).

On to B7, for which the binding signal is 0.103 R (bound/input frequency ratio).

For B8, the binding signal was 0.043 R (bound/input frequency ratio).

For B9, the binding signal is 0.535 R (bound/input frequency ratio).

B10: the binding signal is 1.53 R (bound/input frequency ratio).

Turning to B11, the binding signal is 2.48 R (bound/input frequency ratio).

Turning to B12, the binding signal is 3.93 R (bound/input frequency ratio).

In the case of B13, the binding signal was 9.18 R (bound/input frequency ratio).

The values are drawn from PMC12864922, “TDP-43 directly inhibits mRNA accumulation in neurites through modulation of mRNA stability”.
